# Hits are enriched below; roughly 2.3% of the tested compounds scored in any of these assays.
# TDP-43 yeast inh – rescues yeast growth from TDP-43 toxicity; TDP-43 expressing yeast growth rescue, BacTiter-Glo, 24 h; Potency, µM (titrated, usually from 46.1 µM), hits mostly activators; hit rate 1.8% among 410,000; note: nearly all actives have a fitted effect of over 50% in size
#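 Growth rescue of TDP-43-toxic yeast measured as ATP luminescence (BacTiter-Glo). Cells grown to mid-log in raffinose, induced in galactose at OD600=0.02, exposed to compound 24 hr at 30 deg C.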
# FUS yeast rescue – rescues growth of FUS-expressing yeast; S. cerevisiae FUS-expressing, growth rescue, OD600, 24 h; Potency, µM (series often up to 76.6 µM), actives largely listed as activators; hit rate 0.24% among 390,000; note: nearly all actives have a fitted effect of over 55% in size
#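 Restored growth of FUS-toxic S. cerevisiae, read as 600 nm absorbance after 24 h at 30C in galactose medium (starting OD 0.005). Controls CP55940 and DMSO.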
# uPA generation – inhibitors of cell surface uPA generation. hit rate 0.31% among 330,000. AID 540303. cell surface uPA generation assay, qHTS. Potency, µM (doses to about 38.3 µM), hits mostly inhibitors; active = well fitted inhibition curve with a large enough effect; inconclusive = small, poorly fitted or top-dose-only effect; inactive = no such curve, though single readings can be large or run the other way; tested in mouse RAW 264.7 cells; note: nearly all actives have a fitted effect of over 55% in size
# aSyn rescue – rescues yeast growth from alpha-synuclein toxicity. Yeast expressing alpha-synuclein, growth rescue, BacTiter-Glo, 24 h. Potency, µM (highest dose often 46.1 µM), usual class: activators. hit rate 0.14% among 370,000. AID 652106; note: nearly all actives have a fitted effect of over 65% in size
#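 Readout is rescue of growth in alpha-synuclein-expressing yeast, so inhibitors of toxicity appear as activators. Growth after 24 hr at 30 deg C in galactose medium is quantified by luminescence.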
# Abeta rescue – compounds reversing amyloid beta toxicity in yeast; yeast expressing A-beta42, growth rescue, OD600, 48 h; response scale: 0% DMSO, 100% iron-clioquinol control; Potency, µM (series often up to 46.1 µM), actives largely listed as activators; hit rate 0.063% among 410,000; AID 1347071; note: nearly all actives have a fitted effect of over 55% in size
#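 Yeast growth medium received pinned compounds, then yeast cells expressing toxic A-beta were added; plates incubated at 30 C for 48 hr. Growth read as absorbance at 600 nm, normalized to DMSO and equimolar FeCl3 plus clioquinol controls.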
# BCR signal inh – inhibitors of chronic active B-cell receptor signaling; Potency, µM (series often up to 46.1 µM), most hits filed as inhibitors; hit rate 0.05% among 340,000; ABC-DLBCL IkBa-CBG/CBR reporter, luminescence ratio, 4 h; active = well fitted inhibition curve with a large enough effect in the signal ratio, with a control signal flat, not every such curve was filed as active; inconclusive = small, poorly fitted or top-dose-only effect, or effect the other way, or a change in a side signal; the % refers to the signal ratio
#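 TMD8 ABC-DLBCL cells carrying doxycycline-inducible green luciferase fused to IkappaBalpha plus unfused red luciferase were exposed to compounds (up to 46 uM) for 4 hrs at 37C. Activity came from the overlap-corrected green/red luminescence ratio.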
# A number is an active result; - = inactive; ? = inconclusive; . = no result given; [ ] = dose if it differs, or a comment. Unless noted, calls come from the whole dose curve; as a rule, active = well fitted curve in the direction sought with a large enough effect; inconclusive = small, poorly fitted or top-dose-only effect, or another doubt; inactive = no such curve, though single readings can be large; an effect the other way counts as inactive or inconclusive.
SMILES,TDP-43 yeast inh,FUS yeast rescue,uPA generation,aSyn rescue,Abeta rescue,BCR signal inh
Cc1ccc(/C(N)=N/OC(=O)C23CC4CC(CC(C4)C2)C3)cc1,2µM,-,-,-,-,-
CCCCNC(=O)C1(C(=O)c2ccc(OC)cc2)CC(c2ccccc2C(F)(F)F)=NO1 (stereo unspecified),.,-,.,.,.,.
CNc1cncc(-c2cccc(OC)c2F)n1,28.2µM,-,.,-,-,.
Fc1cccc(-c2nn[nH]n2)c1,-,-,-,-,-,-
N#Cc1ccc(C23OCCN2CCn2c3c3ccccc3[n+]2[O-])cc1 (stereo unspecified),-,-,2.2µM,-,-,-
Cc1ccccc1Nc1nc(N)nc(CSc2nc3ccccc3s2)n1,20µM,.,-,-,-,-
Cn1nc(C(=O)NCc2ccccc2)c2c1-c1ccccc1SC2,20µM,-,.,.,-,.
CCCOc1ccc(Cn2cnc3ccccc32)cc1,-,-,-,-,-,-
O=S(=O)(Nc1ccc(F)cc1Cl)c1ccc(-c2cnc(C3CC3)o2)cc1,35µM,-,?,?,?,?
Cc1ccc(C2=C(c3ccc([N+](=O)[O-])cc3)C(=O)OC2)cc1C,12.6µM,-,.,-,-,-
CCC(=O)N1N=C(c2cccs2)CC1c1ccc(C)cc1 (stereo unspecified),20µM,-,-,-,-,-
CCNC(=O)/C=C1\NC(C)(C)Cc2c1ccc1ccccc21,-,-,-,-,-,-
c1ccc2c(c1)OCC(CNc1ncnc3sccc13)O2 (stereo unspecified),20µM,-,-,-,-,-
CC1=CC2=NC(=O)CC(C)(C(=O)N(CC(=O)NC3CCCC3)Cc3ccccc3)N2C=C1 (stereo unspecified),-,-,-,-,-,-
Cn1c(=O)c2c(ncn2Cc2cccc(Cl)c2)n(C)c1=O,?,-,-,-,-,?
COc1cc(N/N=C(\C)c2ccc(O)c(C)c2)nc(-c2ccccc2)n1,-,-,-,-,-,-
C/C(=N\NC(=S)NCc1ccccc1)c1ccccc1,-,-,-,-,3.55µM,?
COC(=O)C1=C(O)CSC1=Nc1ccc(C)cc1,15.8µM,.,-,-,-,-
CNC(=O)c1ccccc1Nc1ccc(SC(F)F)cc1,22µM,-,-,-,-,?
Cc1cccc(Nc2nnc(SCC(=O)c3ccc(Br)s3)s2)c1C,25µM,-,-,-,?,?
Cc1cc(-c2ccco2)n(CC(=O)NCCN(C)C)n1,-,-,-,-,-,-
CC(C)CCN(Cc1ccco1)C(=O)c1cc2c(s1)-c1ccccc1OC2,-,-,.,-,-,.
C#Cc1ccc2c(c1)COc1c3ccccc3nn1-2,?,-,13µM,-,-,.
O=S1(=O)CCOC[C@H](Cc2ccccc2)N1Cc1ccc(Cl)cc1,16µM,-,-,-,-,.
c1ccc(Oc2ccc(-c3cc(NCCc4cccnc4)n4nccc4n3)cc2)cc1,-,-,.,-,-,.
SMILES,TDP-43 yeast inh,FUS yeast rescue,uPA generation,aSyn rescue,Abeta rescue,BCR signal inh
CC12CCC(C)(c3nc4ccccc4nc31)C2(C)C,-,-,-,-,-,-
Cc1ccc(S(=O)(=O)/N=C2\SC(CC(=O)Nc3ccc(F)cc3)C(=O)N2c2ccccc2)cc1 (stereo unspecified),-,.,-,-,-,-
CC1(Cc2ccc(Cl)cc2)C(=O)Nc2ccc(-c3ccc(F)c(Cl)c3)cc21 (stereo unspecified),-,-,.,-,-,.
COCCNc1nc(Oc2cccc(NC(C)=O)c2)c2sc(-c3ccccc3)cc2n1,-,-,.,-,-,.
COc1cc(-c2noc(-c3ccc(NC4CCCCC4)c([N+](=O)[O-])c3)n2)cc(OC)c1OC,-,-,.,.,-,.
COCCNc1nc2cc(-c3ccc(C)cc3)sc2c(=O)n1C,11µM,-,.,-,-,.

# Screening data (PubChem)
